In PubChem BioAssay (NCATS):
Records with an inconclusive call do not appear. Active and inactive are the calls of the source. Calls come from the whole dose curve; as a rule, active = well fitted curve in the direction sought with a large enough effect; inconclusive = small, poorly fitted or top-dose-only effect, or another doubt; inactive = no such curve, though single readings can be large; an effect the other way counts as inactive or inconclusive.

Key:
[1] = molecular target: Rap guanine nucleotide exchange factor 3 (Homo sapiens) (UniProt O95398); experiment: Confirmatory qHTS for antagonist of cAMP-regulated guanine nucleotide exchange factor 3 (EPAC1) (AID 1645880); note: nearly all actives have a fitted effect of over 55% in size
Method in brief: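 Nucleotide exchange uses 100 nM EPAC1, 250 nM RAP1B-BODIPY-GDP and 50 uM GDP, with compounds in a concentration-titration series. After 5 min at room temperature, fluorescence (480 nm ex/540 nm em) is read every 5 min for 30 min. Data are normalized to control ATA and DMSO.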

[2] = molecular target: Rap guanine nucleotide exchange factor 3 (Homo sapiens) (UniProt O95398); experiment: Confirmatory qHTS for agonist of cAMP-regulated guanine nucleotide exchange factor 3 (EPAC1) (AID 1645881);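 note: EPAC1 catalysed release of BODIPY-GDP from Rap1B seen as fluorescence loss; nearly all actives have a fitted effect of over 75% in size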
[3] = molecular target: Rap guanine nucleotide exchange factor 4 (Homo sapiens) (UniProt Q8WZA2); experiment: Confirmatory qHTS for agonist of cAMP-regulated guanine nucleotide exchange factor 4 (EPAC2) (AID 1645884);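 note: nucleotide exchange releases bodipy-GDP from Rap1 and this lowers its fluorescence; nearly all actives have a fitted effect of over 65% in size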
[4] = molecular target: Rap guanine nucleotide exchange factor 4 (Homo sapiens) (UniProt Q8WZA2); experiment: Confirmatory qHTS for antagonist of cAMP-regulated guanine nucleotide exchange factor 4 (EPAC2) (AID 1645885); note: nearly all actives have a fitted effect of over 25% in size; note: potency is the fitted concentration of half-maximal effect
[5] = molecular target: Rap guanine nucleotide exchange factor 3 (Homo sapiens) (UniProt O95398); experiment: Counterscreen qHTS for agonist of cAMP-regulated guanine nucleotide exchange factor 3 (EPAC1) (AID 1645889); note: nearly all actives have a fitted effect of over 40% in size
Method in brief: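 Measured: fluorescence of BODIPY-GDP bound to Rap1B, which falls as exchange proceeds. Conditions include 50 uM competing GDP, 5 and 30 min reads, and a later cAMP challenge for antagonist detection.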

Measured: Potency

Sequence of Rap guanine nucleotide exchange factor 3 (Homo sapiens) (O95398 whole entry, looked up): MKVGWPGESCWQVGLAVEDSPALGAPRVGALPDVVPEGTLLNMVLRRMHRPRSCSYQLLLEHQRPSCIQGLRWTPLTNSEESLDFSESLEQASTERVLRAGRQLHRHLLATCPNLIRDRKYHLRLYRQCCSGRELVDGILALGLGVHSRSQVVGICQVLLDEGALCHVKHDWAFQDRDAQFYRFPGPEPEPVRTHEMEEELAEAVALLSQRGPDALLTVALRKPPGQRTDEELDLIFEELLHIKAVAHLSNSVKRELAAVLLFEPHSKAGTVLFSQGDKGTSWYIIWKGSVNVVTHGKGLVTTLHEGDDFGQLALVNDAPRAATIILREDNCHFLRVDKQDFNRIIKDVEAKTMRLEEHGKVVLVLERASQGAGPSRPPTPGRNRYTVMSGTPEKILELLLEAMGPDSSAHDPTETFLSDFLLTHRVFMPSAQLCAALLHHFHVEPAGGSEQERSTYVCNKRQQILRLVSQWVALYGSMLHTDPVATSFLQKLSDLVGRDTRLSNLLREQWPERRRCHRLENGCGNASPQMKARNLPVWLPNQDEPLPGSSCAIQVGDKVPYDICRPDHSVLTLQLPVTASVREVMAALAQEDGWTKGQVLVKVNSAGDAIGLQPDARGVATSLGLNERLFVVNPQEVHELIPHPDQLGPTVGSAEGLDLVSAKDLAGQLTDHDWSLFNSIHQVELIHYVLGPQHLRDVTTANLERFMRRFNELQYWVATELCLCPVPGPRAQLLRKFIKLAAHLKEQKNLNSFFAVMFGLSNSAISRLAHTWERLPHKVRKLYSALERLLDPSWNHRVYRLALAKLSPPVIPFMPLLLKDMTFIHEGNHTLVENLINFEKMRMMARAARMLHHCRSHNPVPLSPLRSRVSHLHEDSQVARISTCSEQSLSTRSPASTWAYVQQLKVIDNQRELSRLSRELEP
Sequence of Rap guanine nucleotide exchange factor 4 (Homo sapiens) (Q8WZA2 whole entry, looked up): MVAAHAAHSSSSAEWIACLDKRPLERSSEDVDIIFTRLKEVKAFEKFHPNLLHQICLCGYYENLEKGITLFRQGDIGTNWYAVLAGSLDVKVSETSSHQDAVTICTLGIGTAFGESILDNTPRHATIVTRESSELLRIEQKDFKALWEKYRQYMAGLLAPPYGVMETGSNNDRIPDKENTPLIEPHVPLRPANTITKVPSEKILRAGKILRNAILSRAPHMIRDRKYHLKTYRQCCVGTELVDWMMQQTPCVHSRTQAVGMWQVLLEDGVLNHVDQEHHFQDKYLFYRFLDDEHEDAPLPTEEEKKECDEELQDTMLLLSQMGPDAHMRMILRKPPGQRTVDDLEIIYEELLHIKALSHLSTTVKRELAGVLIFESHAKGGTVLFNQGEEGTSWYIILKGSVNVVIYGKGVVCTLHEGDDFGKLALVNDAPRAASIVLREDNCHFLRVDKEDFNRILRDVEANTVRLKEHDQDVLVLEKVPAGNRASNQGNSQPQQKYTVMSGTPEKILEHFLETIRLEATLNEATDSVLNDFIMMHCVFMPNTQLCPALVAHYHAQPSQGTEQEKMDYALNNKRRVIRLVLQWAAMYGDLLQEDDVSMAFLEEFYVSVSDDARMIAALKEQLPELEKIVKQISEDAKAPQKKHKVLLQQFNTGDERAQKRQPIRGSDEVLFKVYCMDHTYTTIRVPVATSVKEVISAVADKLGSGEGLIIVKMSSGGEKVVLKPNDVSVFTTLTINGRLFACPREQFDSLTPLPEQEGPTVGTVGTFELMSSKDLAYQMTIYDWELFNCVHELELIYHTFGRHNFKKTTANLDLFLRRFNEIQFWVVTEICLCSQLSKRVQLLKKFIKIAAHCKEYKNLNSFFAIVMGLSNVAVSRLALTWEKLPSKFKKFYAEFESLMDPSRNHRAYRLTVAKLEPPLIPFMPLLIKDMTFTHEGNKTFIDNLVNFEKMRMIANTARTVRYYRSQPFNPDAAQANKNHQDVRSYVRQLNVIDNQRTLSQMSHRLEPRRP

Cc1cc(C)c2nc(C)cc(Nc3ccc(C(=O)NCCO)cc3)c2c1
inactive: all assays above

O=C(CSCC(=O)N1CCOCC1)Nc1nc(-c2ccccc2)cs1
active: [4] 84.9 µM
inactive: all other assays above
